Screening results as filed in PubChem BioAssay.
This is a sample that favours compounds with a hit; in the whole collection about 27% have one here.
CYP2C9 activ = human CYP2C9 activators, primary screen, biochemical, luminescence; Cytochrome P450 2C9 (Homo sapiens), P11712; actives 1.4% (n = 96,000); activation factor at 5 µM; AID 1024, 2008; recombinant CYP2C9, luciferin-H conversion; stronger effect = higher value; factor 1 = untreated enzyme, 0 = blocked;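 active means activation factor of 2 or more for CYP2C9 at a 5 µM dose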
CYP2C9 inh = blockers of cytochrome P450 2C9 activity – biochemical, luminescence, ADME assay, primary screen; CYP2C9 Supersomes, luciferin-H conversion; inhibition, % at 5 µM; actives 20% (n = 96,000); AID 777, 2007;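 active means blocking of liver enzyme CYP2C9 beyond about 50% at 5 µM, limit read from the data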
CYP2C19 act = human CYP2C19 activators, primary screen, biochemical, luminescence. 96,000 tested, under 10 active. recombinant CYP2C19, luciferin-H EGE luminescence; stronger effect = higher value; 0 = fully inhibited enzyme, 1 = untreated enzyme. Cytochrome P450 2C19 (Homo sapiens), P33261. AID 1025, 2008. activation factor at 5 µM;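 active means activation factor of at least 2 at 5 µM in the primary screen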
CYP2C19 inh = blockers of cytochrome P450 2C19 activity – biochemical, luminescence, ADME assay, primary screen; CYP2C19 Supersomes, luciferin-H EGE luminescence, 30 min; inhibition, % at 5 µM; actives 21% (n = 96,000); AID 778, 2007;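 active means CYP2C19 inhibition above a set limit at 5 µM in the primary screen, cut at about 50% in these data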
Cav3 T inh = Cav3.2 calcium influx blockers – cell-based, Fluo-4 calcium fluorescence, FDSS, MLSMR library, primary screen; B-score at 10 µM; AID 449739, 2010; Voltage-dependent T-type calcium channel subunit alpha-1H (Homo sapiens), O95180; Cav3.2-expressing cells; stronger effect = lower value; actives 4% (n = 100,000);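 active means single-dose well whose peak fluorescence ratio is a statistical outlier from its plate by either plate-standardised score or position-corrected B-score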
Each line names hits and unclear results; the compound was inactive in the other large screens.

CCCCSc1ncc(C(=O)OCC)c(N)n1	Cav3 T inh -4.6 (no result: CYP2C9 activ, CYP2C9 inh, CYP2C19 act, CYP2C19 inh)
Brc1cccc(OCCOCCn2ccnc2)c1	CYP2C9 inh 99, CYP2C19 inh 100
COc1ccc(S(=O)(=O)N(Cc2ccc(OC)c(OC)c2)Cc2ccco2)cc1	CYP2C19 inh 59 (no result: Cav3 T inh)
Cn1cccc1Cc1nnc(SCC(=O)N2CCCC2)n1CCc1ccccc1	none
COc1ccc(OC)c(CNn2c(-c3cccc(C)c3)nc3ccccc3c2=O)c1	CYP2C9 inh 80, CYP2C19 inh 89
CCN1C(=O)c2cccc3c(S(=O)(=O)Nc4ccccc4)ccc1c23	CYP2C9 inh 100.3, CYP2C19 inh 60.3
O=C(CN1CCN(S(=O)(=O)c2ccc(Br)cc2)CC1)Nc1ccc2c(c1)OCCO2	CYP2C19 inh 78
CCCCNS(=O)(=O)c1ccc(OC)c(Cl)c1Cl	CYP2C19 inh 51.5
CC(=O)Nc1sc2c(c1C(c1ccc(F)cc1)N1CCOCC1)CCCC2 (stereo not drawn)	Cav3 T inh -7.1
CC1=CC(C)(C)N2C(=O)C3(C(C#N)=C(N)Oc4cc(C)oc(=O)c43)c3cc(C)cc1c32 (stereo not drawn)	none (no result: CYP2C9 activ, CYP2C9 inh, CYP2C19 act, CYP2C19 inh)
CCOc1ccccc1N1CCN(C/C=C/c2ccc(N(C)C)cc2)CC1	none
Cn1c(SCc2ccc(C#N)cc2)nnc1-c1ccccc1	none
CCn1c2ccccc2c2cc(/C=N/n3cn[nH]c3=S)ccc21	CYP2C19 inh 81
COC(=O)c1ccc(C(=O)OC)c(NC(=O)CSc2cccc[n+]2[O-])c1	none
C#CCOCCOCCOCCNc1nc(N2CCOCC2)nc(N2CCN(C(=O)[C@H](CCC(=O)O)n3cc(C(N)[C@H](C)CC)nn3)CC2)n1 (stereo partly drawn)	none (no result: CYP2C9 activ, CYP2C9 inh, CYP2C19 act, CYP2C19 inh)
CCOc1ccc(C2CC(c3ccccc3)Nc3nc(N)nn32)cc1 (stereo not drawn)	CYP2C9 inh 51
CCOC(=O)Cn1c(S(=O)(=O)Cc2ccc(F)cc2)nc(-c2ccccc2)c1-c1ccccc1	CYP2C19 inh 52
CC(C)N=C(Nc1ccccc1)c1cccnc1	none
Cc1nn(CCO)c(C)c1Oc1ccccc1O	none
CC(C)C1C(C#N)=C(N)Oc2n[nH]c(C(C)(C)C)c21 (stereo not drawn)	none
CC(=O)C(C)Oc1ccc2c3c(c(=O)oc2c1C)CCCC3 (stereo not drawn)	CYP2C19 inh 58.1 (no result: Cav3 T inh)
COc1ccc(NC(=O)CN2c3cccc4cccc(c34)S2(=O)=O)c(OC)c1	CYP2C19 inh 91
CCCCN(CC(=O)Nc1c(C)cccc1CC)C(=O)SCC	CYP2C19 inh 71, Cav3 T inh -3.8
CS(=O)(=O)Nc1ccc(C(=O)N2CCCCC2)cc1	none
CCOC(=O)c1cc2occc2n1CC(=O)Nc1ccc(OC)cc1OC	none
COc1cc2c(C(=O)N3CCCc4ccccc43)cn(C)c(=O)c2cc1OC	none
COc1cc(NC2c3ccccc3C(=O)N2Cc2ccc3c(c2)OCO3)cc(OC)c1OC (stereo not drawn)	CYP2C9 inh 64, CYP2C19 inh 98
O=C(c1cnccn1)N1CCN(C/C=C/c2ccccc2)CC1	none
CCOc1ccccc1-n1c(SCC(N)=O)nc2ccccc2c1=O	CYP2C19 inh 59
O=C(c1ccc(CS(=O)(=O)c2ccccc2)o1)N1CCN(c2ncccn2)CC1	CYP2C9 inh 64, CYP2C19 inh 54
O=CN1CC(=O)N(c2ccccc2)c2c([nH]c3ccccc23)C1	CYP2C19 inh 79
CN1c2ccccc2C(C)(C)C12CCCC(=O)N2 (stereo not drawn)	none
O=c1c(-c2ccc(O)cc2)coc2cc(OC3OC(CO)C(O)C(O)C3O)ccc12 (stereo not drawn)	none (no result: CYP2C9 activ, CYP2C9 inh, CYP2C19 act, CYP2C19 inh)
CCCNC(=O)C(CC)NS(=O)(=O)c1ccc(OC)cc1 (stereo not drawn)	none (no result: Cav3 T inh)
O=C(Nc1nc(-c2cccs2)cs1)c1ccc(S(=O)(=O)N2CCCC2)cc1	CYP2C9 inh 57
COc1cc(C(=O)OCC(=O)Nc2ccc(F)cc2F)cc(OC)c1OC	CYP2C19 inh 65
CCOc1ccccc1N=c1oc2cc(O)ccc2cc1C(=O)NCC1CCCO1 (stereo not drawn)	CYP2C9 inh 53.4
Cc1cc(C)nc(N(C#N)Cc2cccc3ccccc23)n1	CYP2C9 activ 2.9, CYP2C19 inh 59, Cav3 T inh -5.2
COCc1[nH]nc2c1C(c1cccc(OC)c1)C(C#N)=C(N)O2 (stereo not drawn)	none
O=C1C2C3CC(C(Br)C3Br)C2C(=O)N1c1ccccn1 (stereo not drawn)	CYP2C19 inh 62.3
COC(=O)c1ccccc1NC(=O)Cn1cnc2c(cnn2-c2ccccc2)c1=O	none
C#CC(C)(C)NC(=O)c1ccccc1OC	CYP2C9 activ 2.4
CCOC(=O)CSc1nc2ccccc2c(=O)[nH]1	none
CC(C)(C)NC(=O)CSc1ncnc2c1nnn2Cc1ccccc1Cl	none
COc1cccc(-n2nnc3c(=O)n(Cc4c(F)cccc4Cl)cnc32)c1	none (no result: CYP2C9 activ, CYP2C9 inh, CYP2C19 act, CYP2C19 inh)
COc1ccc(/C=C/C(=O)Nc2sc3c(c2C(=O)NCc2cccnc2)CCCC3)cc1	CYP2C9 inh 97, CYP2C19 inh 75
CCOC(=O)c1cc2sc(C)cc2n1CC(=O)N(CC)CC	CYP2C19 inh 54
CCC(c1nnnn1C(C)C)N1CCN(C2CCCC2)CC1 (stereo not drawn)	none (no result: Cav3 T inh)
O=C(NCc1ccccc1Cl)C1CCN(S(=O)(=O)N2CCC3(CC2)OCCO3)CC1	none (no result: Cav3 T inh)
CC(C)(C)n1nnnc1C(c1cccs1)N(Cc1ccccc1)Cc1cccnc1 (stereo not drawn)	Cav3 T inh -4.57
Cc1c(NC(=O)CC2CC(C)OC2=O)c(=O)n(-c2ccccc2)n1C (stereo not drawn)	none (no result: CYP2C9 activ, CYP2C9 inh, CYP2C19 act, CYP2C19 inh)
O=C(COC(=O)C1(c2ccc(F)cc2)CCCC1)N1CCN(C(=O)c2ccco2)CC1	CYP2C9 inh 82, CYP2C19 inh 73, Cav3 T inh -5.4
Cc1ccc([N+](=O)[O-])cc1NC(=O)CN1CCC(C)CC1	none (no result: Cav3 T inh)
Cc1cc(-n2nc(C)cc2C)nc(NS(=O)(=O)c2ccccc2)n1	none
O=C(CN1C2CCCC1CC(NC(=O)c1ccccc1)C2)Nc1nccs1 (stereo not drawn)	none (no result: CYP2C9 activ, CYP2C9 inh, CYP2C19 act, CYP2C19 inh)
Cc1[nH]c2ccc(F)cc2c(=O)c1SC(F)(F)C(F)C(F)(F)F (stereo not drawn)	CYP2C9 inh 55.5, CYP2C19 inh 79.7
CCC(Sc1nc2ccccc2c2nc3ccccc3n12)C(=O)NCc1ccco1 (stereo not drawn)	CYP2C9 inh 77.8 (no result: Cav3 T inh)
